Measured values: the supplement of paper PMC3545927
Some of the results follow. How many sequences the whole screen found active is unknown.

Target: furin, P09958
Assay: furin cleavage Z-score vs untreated control; higher = more cleavage, active = 3.5 or more, inactive = 1 or less, 8 variable residues between constant flanks
Procedure, shortened: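 Purified furin cleaved 8-mer peptides that were fused to a cDNA oligonucleotide and held on magnetic beads by their N-terminus. Each 0.01 ml reaction used a 1:10 enzyme:substrate ratio in 50 mM HEPES pH 7.5 with CaCl2 and NaCl and ran 7.5, 15 or 30 min. Released DNA was adapter-tagged by PCR and sequenced, and read counts gave abundance. The cleavage Z-score came from log counts against furin-free reactions, lowess-adjusted and scaled by median absolute deviation.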

Chain of furin, P09958 (P09958 whole entry): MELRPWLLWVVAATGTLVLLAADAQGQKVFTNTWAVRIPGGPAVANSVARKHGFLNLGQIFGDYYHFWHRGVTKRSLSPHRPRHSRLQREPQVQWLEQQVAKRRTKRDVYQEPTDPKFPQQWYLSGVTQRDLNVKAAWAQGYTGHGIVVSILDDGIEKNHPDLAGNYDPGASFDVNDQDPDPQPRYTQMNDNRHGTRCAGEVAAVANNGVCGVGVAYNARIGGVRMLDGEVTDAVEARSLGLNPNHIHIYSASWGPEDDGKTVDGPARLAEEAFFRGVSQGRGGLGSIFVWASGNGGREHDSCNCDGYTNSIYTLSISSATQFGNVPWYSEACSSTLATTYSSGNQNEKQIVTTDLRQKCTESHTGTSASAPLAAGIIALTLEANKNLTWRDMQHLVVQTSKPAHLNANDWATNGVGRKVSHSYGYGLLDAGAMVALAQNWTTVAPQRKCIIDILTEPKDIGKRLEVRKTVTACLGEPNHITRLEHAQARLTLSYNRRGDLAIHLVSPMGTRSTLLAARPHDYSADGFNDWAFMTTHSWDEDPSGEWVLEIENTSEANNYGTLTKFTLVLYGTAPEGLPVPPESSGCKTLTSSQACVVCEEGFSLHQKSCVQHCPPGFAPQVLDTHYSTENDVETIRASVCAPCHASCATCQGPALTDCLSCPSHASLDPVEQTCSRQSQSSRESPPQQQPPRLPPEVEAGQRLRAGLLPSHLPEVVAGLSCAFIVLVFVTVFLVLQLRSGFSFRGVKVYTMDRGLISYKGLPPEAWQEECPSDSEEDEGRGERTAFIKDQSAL

Sequence	furin cleavage Z-score (7.5 min)	furin cleavage Z-score (15 min)	furin cleavage Z-score (30 min)
CADHMEECSQAGNASASA [HC1815]	-0.251 (inactive)	-0.239 (inactive)	-0.816 (inactive)
CACRAAGLQDAGNASASA [HC1522]	-0.902 (inactive)	-1.39 (inactive)	-1.09 (inactive)
CASTLCSAHLAGNASASA [HC2505]	0.374 (inactive)	0.0643 (inactive)	-1.17 (inactive)
CARPRRQGEVAGNASASA [FS-3023]	0.519 (inactive)	0.202 (inactive)	0.396 (inactive)
CARDRRSPAEAGNASASA [FS-3152]	10.2 (active)	8.19 (active)	8.7 (active)
CARIFRHSSVAGNASASA [FS-2949]	1.97	0.695 (inactive)	1.03
CARIFRSSDFAGNASASA [FS-2030]	0.78 (inactive)	-0.809 (inactive)	0.131 (inactive)
CARDLRGLAEAGNASASA [FS-2904]	-1.94 (inactive)	0.23 (inactive)	0.275 (inactive)
CARIFRSIKQAGNASASA [FS-2148]	0.0894 (inactive)	2.91	5.31 (active)
CARPRRSEKQAGNASASA [FS-1965]	3.36	4.62 (active)	3.66 (active)
CARPRRGIIFAGNASASA [FS-3021]	1.06	1.16	5.75 (active)
CAWYELTPAEAGNASASA [HC924]	-1.27 (inactive)	-1.36 (inactive)	1.04
CAAARALAHGAGNASASA [HC234]	0.0166 (inactive)	-0.81 (inactive)	0.0305 (inactive)
CAEVPCHRPTAGNASASA [HC2418]	0.387 (inactive)	-0.0389 (inactive)	0.307 (inactive)
CASTSCSAHLAGNASASA [HC2517]	0.382 (inactive)	1.16	0.668 (inactive)
CAAEITGHVKAGNASASA [HC1177]	0.655 (inactive)	2.37	0.185 (inactive)
CADARRSPDQAGNASASA [FS-2627]	-0.496 (inactive)	-1.36 (inactive)	-0.54 (inactive)
CARPRRGSTAAGNASASA [FS-2743]	0.592 (inactive)	0.93 (inactive)	0.391 (inactive)
CARDRRQATEAGNASASA [FS-1692]	3.4	4.98 (active)	3.64 (active)
CARPRRSPAQAGNASASA [FS-1764]	9.55 (active)	11 (active)	8.87 (active)
CARPRRSTSPAGNASASA [FS-3026]	10.5 (active)	9.5 (active)	8.81 (active)
CARPRRRYYPAGNASASA [FS-1763]	0.0891 (inactive)	0.798 (inactive)	-1.17 (inactive)
CARPRRPASPAGNASASA [FS-2581]	0.54 (inactive)	-0.0908 (inactive)	-2 (inactive)
CARDLAVAVEAGNASASA [HC643]	1.07	-0.796 (inactive)	1.14
CARPRRSSTQAGNASASA [FS-3025]	6.4 (active)	8.65 (active)	6.89 (active)
CAEVPCHRPHAGNASASA [HC2415]	0.403 (inactive)	-0.336 (inactive)	0.894 (inactive)
CAADAILHTPAGNASASA [HC269]	0.255 (inactive)	-1.84 (inactive)	-0.719 (inactive)
